High-throughput results as filed in PubChem BioAssay.
Hits are enriched below; roughly 1.8% of the tested compounds scored in any of these assays.
Granule exo inh: LAMP-1 surface exposure blockers, TALL-104 cells – cell-based, flow cytometry, MLPCN library, primary screen; AID 651702, 2012; inhibition, % at 10 µM; TALL-104 LAMP-1 surface exposure; cells stimulated with thapsigargin and PMA; 0.66% of 360,000 active;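 active means inhibition above about 55%, limit read from the data; inconclusive means no clear call, values can overlap the other calls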
Myeloid diff MLP: induction of myeloid progenitor differentiation, primary screen, cell-based, flow cytometry, MLPCN library; AID 624256, 2012; calls only at 10 µM; ER-HoxA9 myeloid progenitors, lysozyme-GFP differentiation; 1% of 360,000 active;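 active means normalized GFP-positive differentiation at or above the plate's own cutoff, the solvent-only control mean plus 3 SD; inconclusive means no clear call, values can overlap the other calls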;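 further: cells exposed to compound for four days before flow analysis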
GC-B act: human GC-B receptor activators, primary screen, HEK293 GC-B cells, cGMP TR-FRET, EC30 CNP. 0% at EC30 CNP, 100% saturating CNP. 0.11% of 370,000 active. AID 1920062, 2024. Atrial natriuretic peptide receptor 2 (Homo sapiens), P20594. activation, % at 10 µM;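 active means activation at 10 µM reaching about 35% in either raw or pattern-adjusted values, limit read from the data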
GC-A act: GC-A stimulated cGMP production enhancers – HEK293 GC-A cells, cGMP TR-FRET, EC30 ANP, primary screen; 0.14% of 370,000 active; AID 1671463, 2021; activation, % at 10 µM; 0% at EC30 ANP, 100% saturating ANP; in the data active means activation above about 40%
* = called active by the depositor; i = inactive; u = inconclusive; x = not tested or not shown; + = active, no number.

SMILES | Granule exo inh | Myeloid diff MLP | GC-B act | GC-A act
COc1ccc(C2NC(=O)NC(C)=C2C(=O)Nc2cccc(C)c2C)cc1 (centres undefined) | 1 | i | 2 | -3
C[C@H]1CNC(=O)c2c(C(=O)N[C@@H](Cc3c[nH]c4ccccc34)C(=O)OC(C)(C)C)ncn21 | 3 | i | 1 | 0
COc1ccc(/C=N/Nc2cc(C)nc3ccccc23)cc1 | 60* | i | -19 | -30
COc1ccccc1OCCn1cc(C#N)c2ccccc21 | -2 | i | -16 | -14
CC(=O)Nc1ccc(CNc2ncnc3ccc(-c4c(C)noc4C)cc23)cc1 | 2 | i | 41* | 30
N#CCCn1cc(/C=C(\C#N)c2nc3ccccc3s2)c(-c2ccc(F)cc2)n1 | -2 | i | 62* | -1
CCOC(=O)c1csc(N)n1 | -1 | i | 1 | 6
CCOC(=O)C(Oc1ccc2c(-c3ccc(OC)cc3)cc(=O)oc2c1C)c1ccccc1 (centres undefined) | 2 | i | 1 | 2
C=CCN1[C@H](C#N)[C@@H](c2ccc(C#Cc3cccnc3)cc2)[C@H]1CO | x | x | -5 | 0
C=CCN(C(=O)[C@@H](C1CC1)[C@@H](O)c1ccc2ccccc2c1)c1ccccc1 | x | x | -2 | -3
Cc1ccc(S(=O)(=O)Nc2cc(C(C)C)c(O)cc2C)cc1 | 0 | + | -7 | -5
CCOC(=O)Cc1cc(=O)n2[nH]c(C)c(-c3ccc(OC)cc3)c2n1 | 0 | i | 51* | 49*
Cc1ccc(-n2cc3c(-c4cccc(Br)c4)nnc(C)c3n2)cc1 | -1 | + | 12 | 2
Cc1cc2c(SCC(=O)Nc3cccc(O)c3)ncnc2s1 | 8 | + | -2 | -2
CCOc1ccc(CCNC(=O)COC(=O)Cn2cnc3ccccc3c2=O)cc1OCC | 2 | + | -2 | 4
CC(=O)Nc1nonc1-c1nc2ccccc2n1CCC(C)C | 9 | i | -7 | 5
Cc1nn(CC(C)C)c(Cl)c1C(=O)N(C)CC(=O)Nc1c(Cl)cccc1Cl | -1 | + | 8 | 1
Cc1ccc(S(=O)(=O)N2CCN(Cc3csc(C)n3)CC2)cc1 | -3 | + | 2 | 1
Cc1cccc(C)c1C(O)c1ncc(-c2cccc3ccccc23)[nH]1 (centres undefined) | -11 | i | 2 | 0
O=C(Nc1ccc(F)c(F)c1)C1CCCN(S(=O)(=O)c2cccc3nonc23)C1 (centres undefined) | 15 | + | 1 | -5
CC[C@]12c3[nH]c4cc(CCC(=O)N(C)C)ccc4c3CCN1C(=O)[C@@H](CC(=O)NCCc1ccccn1)C[C@@H]2C(=O)N1CCN(C(=O)c2ccco2)CC1 | -3 | + | 3 | 2
CC(C)(C)NCC(O)COc1ccccc1C1CCCC1 (centres undefined) | 1 | + | -3 | -4
CCN(C[C@H]1N[C@@](CC)(C(=O)OC)[C@H]2C(=O)N(Cc3ccccc3)C(=O)[C@@H]12)C(=O)Nc1ccc(OC)cc1 | -1 | + | -6 | -2
CC(CC(=O)Nc1ccc2c(c1)c(=O)n(C)n2-c1ccc2ccccc2c1)C(F)(F)F (centres undefined) | -3 | u | 30 | 21
COc1ccc(NC(=S)N(CCCN2CCC(C)CC2)Cc2cccs2)cc1Cl | 12 | i | 0 | -3
SMILES | Granule exo inh | Myeloid diff MLP | GC-B act | GC-A act
C[C@H]1CN([C@@H](C)CO)C(=O)CCCn2nncc2CO[C@H]1CN(C)C(=O)NC1CCCCC1 | -2 | i | -3 | 4
CCOP(=O)(OCC)/C(=N/OC(=O)c1ccccc1C)C(N)=O | 6 | i | 1 | 5
COc1cc(OC)c(CN2CCc3c([nH]c4ccccc34)C2)cc1Br | 52 | + | -2 | -4
COc1cc2c(cc1OC)C(c1ccc(-c3cc(Cl)ccc3Cl)o1)=NCC2 | 6 | + | x | x
OC[C@H]1CC[C@@H]2O[C@H](CCc3ccc(-c4ccc(F)cc4)cc3)[C@@H](n3cc(C4CC4)nn3)C[C@@H]2O1 | x | x | 0 | 22
O=C1S/C(=C\c2ccc(N3CCOCC3)o2)C(=O)N1Cc1c(F)cccc1Cl | 88* | i | x | x
Cc1cccc(OCC(=O)N(Cc2ccco2)c2c(N)n(Cc3ccccc3)c(=O)[nH]c2=O)c1 | 13 | i | 9 | -3
C[C@H](O)[C@@H]1CN2CCc3c([nH]c4c(-c5ccc6c(c5)OCO6)cccc34)[C@@H]2C[C@@H]1N(C)C(=S)NCCc1ccccc1 | x | x | -5 | -1
CC(C)C[C@@]12C(=O)N(c3cccc(F)c3)C(=O)N1[C@H](c1ccc(Br)cc1)[C@@H]1C(=O)N(C(C)(C)C)C(=O)[C@@H]12 | 77* | i | -19 | -12
CC(C)OCCCN(C)C1CCN(S(=O)(=O)c2ccc(-c3cc(C(F)(F)F)no3)s2)CC1 | 7 | + | -1 | -10
CCOc1ccc(-n2c(SCC(=O)Nc3cccc4ccccc34)nnc2-c2ccncc2)cc1 | x | x | 6 | -3
COc1cccc(CNC(=O)[C@H]2CCCN2C(=O)[C@H]2CCCN2)c1 | x | x | 0 | 3
C[n+]1c(/C=C/c2ccc(O)cc2)ccc2ccccc21 | 1 | i | -7 | -8
Cc1nc2ccc(C(=O)N3c4ccccc4N=C(c4ccc(C(F)(F)F)cc4)C3C(=O)NC(C)(C)C)cc2[nH]1 (centres undefined) | -5 | i | -3 | 1
Cc1ccc(S(=O)(=O)N(Cc2ccc(Cl)cc2)c2ccccc2C(=O)O)cc1 | 6 | i | -1 | -2
O=C(NNc1c2ccccc2nc2ccccc12)c1ccccc1O | 108* | i | 4 | 16
CC(=O)c1ccc(NC(=S)NCC(c2ccco2)N2CCCC2)cc1 (centres undefined) | -4 | + | -3 | 5
CC(/C=C/c1ccc(O)cc1)=N/O | -3 | + | 0 | -1
Nc1cc[n+](CC(=O)c2ccc3c(c2)OCCO3)cc1 | 1 | + | 2 | -2
COc1cc(/C=C2\SC(=S)N(Nc3ccccc3)C2=O)ccc1O | -2 | i | -7 | 1
COc1ccc(C2c3cc(OC)c(OC)cc3CCN2C(=O)c2ccccc2)cc1OC (centres undefined) | -3 | i | -9 | -15
CCSC1=C(C#N)C(c2ccc(OC)c(OC)c2)CC(=O)N1 (centres undefined) | -2 | i | -4 | 0
CCc1nnc(NC(=O)CCc2ccccc2OC)s1 | -9 | + | 1 | 6
COc1ccc2cc(C#N)c(N3CCOCC3)nc2c1 | 2 | + | -1 | 0
